Reference: the supplement of paper PMC9925115

Test system: FLX1 + dox-induced PRKAR1A G325D
Experiment: difference in log2 fold change of viability vs plate median (dox-induced PRKAR1A G325D minus uninduced); higher = compound less effective when PKA is inhibited
Details: concentration: not stated (2 or 5 uM); 5 days
Protocol: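 For each plate a log2 fold change vs the plate median was derived, and the values without dox were subtracted from those with dox, averaged over three biological replicates.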

Row | SMILES | difference in log2 fold change of viability
1 | Cn1cc(-c2ccc3nnc(C(F)(F)c4ccc5ncccc5c4)n3n2)cn1 | 0.158
2 | COc1cc2ncnc(Nc3ccc(F)c(Cl)c3)c2cc1NC(=O)/C=C/CN1CCCCC1 | -0.0217
3 | COc1cc(OC)c(/C=C/S(=O)(=O)Cc2ccc(OC)c(NCC(=O)O)c2)c(OC)c1 | 0.2
4 | Cc1ccc(C(=O)Nc2ccc(CN3CCN(C)CC3)c(C(F)(F)F)c2)cc1C#Cc1cnc2[nH]ncc2c1 [GZD824 Dimesylate] | 0.11
5 | N#Cc1c(NC(=O)c2cccc3ccccc23)sc2c1CCCC2 [JNK Inhibitor IX] | 0.317
6 | Cc1ccccc1CN1C2=NCCN2C(=O)C2=C1CCN(Cc1ccccc1)C2 [TIC10 Analogue] | -0.0375
7 | N#CC1(c2ccc(NC(=O)c3cccnc3NCc3ccncc3)cc2)CCCC1 [Apatinib] | 0.497
8 | CC(=O)Nc1nc(C)c(-c2ccc(Cl)c(S(=O)(=O)NCCO)c2)s1 | 1.62
9 | CN(C)Cc1cccc(N/C(=C2\C(=O)Nc3cc(C(N)=O)ccc32)c2ccccc2)c1 | -0.409
10 | Cc1cc(N2CCOCC2)cc2[nH]c(-c3c(NC[C@@H](O)c4cccc(Cl)c4)cc[nH]c3=O)nc12 | -1.17
11 | CNC(=O)c1cccc(-c2ccc3c(N4CCOC[C@@H]4C)nc(N4CCOC[C@@H]4C)nc3n2)c1 [Vistusertib (AZD2014)] | 0.675
12 | CN1CCC(CNc2ccc3ncc(-c4cccc(OC(F)(F)F)c4)n3n2)CC1 [SGI-1776 free base] | -0.0813
13 | CS(=O)(=O)N1CCN(Cc2cc3nc(-c4cccc5[nH]ncc45)nc(N4CCOCC4)c3s2)CC1 [Pictilisib (GDC-0941)] | -0.0931
14 | O=C(NCc1cccc(O)c1)Nc1nc(-c2ccncc2)cs1 | -0.0799
15 | Cn1ncc(Cl)c1-c1cc(C(=O)N[C@H](CN)Cc2ccc(F)c(F)c2)oc1Cl | -0.0579
16 | CCc1nc(-c2cccc(C)c2)c(-c2ccnc(NC(=O)c3ccccc3)c2)s1 | 0.387
17 | CO[C@H]1C[C@@H]2CC[C@@H](C)[C@@](O)(O2)C(=O)C(=O)N2CCCC[C@H]2C(=O)O[C@H]([C@H](C)C[C@@H]2CC[C@@H](O)[C@H](OC)C2)CC(=O)[C@H](C)/C=C(\C)[C@@H](O)[C@@H](OC)C(=O)[C@H](C)C[C@H](C)/C=C/C=C/C=C/1C [Rapamycin (Sirolimus)] | -0.339
18 | CN(C)Cc1cccc(N=C(c2ccccc2)c2c(O)[nH]c3cc(C(=O)N(C)C)ccc23)c1 | 0.0526
19 | Cn1cc(/C=C2\C(=O)Nc3cccnc32)c2ccccc21 | 0.00477
20 | O=C(/C=C/c1ccc2ccccc2n1)c1ccncc1 | -0.467

Row | SMILES | difference in log2 fold change of viability
21 | CCN1CCN(Cc2ccc(-c3cc4c(N[C@H](C)c5ccccc5)ncnc4[nH]3)cc2)CC1 | -0.338
22 | COc1cc2nccc(Oc3ccc(NC(=O)NC4CC4)c(Cl)c3)c2cc1C(N)=O [Lenvatinib (E7080)] | -0.0902
23 | COc1cc(N2CCC(N(C)C)CC2)ccc1Nc1ncc(Cl)c(Nc2ccccc2P(C)(C)=O)n1 | -1.41
24 | CNC(=O)c1cc(Oc2ccc(NC(=O)Nc3cc(C(C)(C)C)nn3-c3ccc4ncccc4c3)c(F)c2)ccn1 [Rebastinib (DCC-2036)] | 0.37
25 | CC(C)c1cnn2c(NCc3ccccc3)cc(NCCCCCCN)nc12 | -0.0617
26 | Cc1[nH]c(/C=C2\C(=O)Nc3ccccc32)c(C)c1CCC(=O)O [Orantinib (TSU-68, SU6668)] | 0.216
27 | COc1cc(Nc2c(C#N)cnc3cc(OCCCN4CCN(C)CC4)c(OC)cc23)c(Cl)cc1Cl [Bosutinib (SKI-606)] | -0.235
28 | COc1cc2ncnc(Nc3ccc(F)c(Cl)c3)c2cc1OCCCN1CCOCC1 [Gefitinib (ZD1839)] | -0.198
29 | CC1=C(C(=O)Nc2cc3cn[nH]c3cc2F)C(c2ccc(C(F)(F)F)cc2)CC(=O)N1 (stereo not given) | 0.418
30 | O=C(NOC[C@H](O)CO)c1ccc(F)c(F)c1Nc1ccc(I)cc1F | -1.04
31 | CCCCOc1c(C(=O)c2c(F)cc(C)cc2F)c[nH]c2nncc1-2 | 0.486
32 | CNCc1ccc(-c2cc(-c3nc(-c4ccc(S(=O)(=O)C(C)C)cc4)cnc3N)on2)cc1 | -0.00074
33 | Cn1cc(C2=C(c3ccc(Cl)cc3Cl)C(=O)NC2=O)c2ccccc21 | 0.189
34 | Cc1ccc(NC(=O)c2ccc(CN3CCN(C)CC3)cc2)cc1Nc1nc(-c2cccnc2)cs1 [Masitinib (AB1010)] | 0.682
35 | O=C(NCCCNc1nc(Nc2cccc(NC(=O)N3CCCC3)c2)ncc1I)c1cccs1 | 0.621
36 | NCC(=O)Nc1ccc(-n2nc(C(F)(F)F)cc2-c2ccc3c(ccc4ccccc43)c2)cc1 | 0.186
37 | N#CCNC(=O)c1ccc(-c2ccnc(Nc3ccc(N4CCOCC4)cc3)n2)cc1 [Momelotinib (CYT387)] | 0.708
38 | CC(C)(C)NS(=O)(=O)c1cncc(-c2cc(F)c3nc(N)nn3c2)c1 | -0.0394
39 | COc1ccccc1-c1cc(Nc2cccc(CS(N)(=O)=O)c2)ncn1 | 0.055
40 | CNC(=O)c1ccccc1Sc1ccc2c(/C=C/c3ccccn3)n[nH]c2c1 [Axitinib] | -0.125
